The full data set covers some 7,900 targets. This sample favours those with a hit. About 0.6% of all pairs of compound and target were hits.
Columns and labels:
Assay in all cases: log2 fold change, soluble protein after heating vs DMSO (PISA); higher = thermal stabilisation; K562 cells, 10 uM, 30 min; active = over 0.2 and 3.5 SD of the protein, either way, in both replicates (recomputed)
[1] = compound: CC[C@@H]1C(=O)N(C)c2cnc(Nc3ccc(C(=O)NC4CCN(C)CC4)cc3OC)nc2N1C1CCCC1
Method in brief: (§1)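 K562 cells at 2×10^6 cells/mL were treated for 30 min with 10 μM compound, and aliquots were heated for 3 min over 48°C-58°C before pooling. Extraction used PBS with 0.5% NP-40 at 4°C, and soluble protein was the supernatant after 21,000xg for 90 min, measured by TMTpro 16plex LC-MS/MS with channel sums equalised. Thermal stability values, relative to control samples and from duplicates, are log2 fold changes.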

[2] = compound: CC[C@@H]1C(=O)N(C)c2cnc(Nc3ccc(C(=O)N[C@H]4CC[C@H](N5CCN(CC6CC6)CC5)CC4)cc3OC)nc2N1C(C)C [volasertib]
Method in brief: as §1

[3] = compound: CC[C@H](C)N1C=C(C2=C(C=C(C=C21)C3=CN=C(C=C3)N4CCNCC4)C(=O)NCC5=C(C=C(NC5=O)C)C)C
Method in brief: as §1

[4] = compound: CC[C@H](C)[C@@H](C(=O)N[C@@H]([C@@H](C)O)C(=O)N[C@@H](CC(C)C)C(=O)[C@]1(CO1)C)NC(=O)[C@H]([C@@H](C)CC)N(C)C(=O)C [epoxomicin]
Method in brief: as §1

[5] = compound: CCn1c(C(=O)N(C2CC2)C2CC2)cc2c3c(ncn3C)c(Nc3cc(C)n(C)n3)nc21
Method in brief: as §1

[6] = compound: CCn1cc(-c2ccnc3[nH]c(-c4cccc(CN(C)C)c4)cc23)c(-c2ccc(NC(=O)N(C)C)cc2)n1
Method in brief: as §1

[7] = compound: CN(C)CC(=O)Nc1ccc2[nH]c(=O)c3ccccc3c2c1
Method in brief: as §1

[8] = compound: CN(CCOC1=CC=C(C=C1)C[C@H]2C(=O)NC(=O)S2)C3=CC=CC=N3 (racemic) [rosiglitazone]
Method in brief: as §1

[9] = compound: CN1C2=C(C3=C1C(=O)N(N=C3)CC4=CC(=CC=C4)N)SC(=C2)S(=O)C
Method in brief: as §1

[10] = compound: CN1CCC(CNc2ccc3ncc(-c4cccc(OC(F)(F)F)c4)n3n2)CC1
Method in brief: as §1

Measured: log2 fold change

RPRD1B (UniProt Q9NQG5)
active: [2] -0.245
inactive: [1] -0.057 | [3] 0.077 | [4] 0.075 | [5] 0.009 | [6] -0.005 | [7] 0 | [8] 0.052 | [9] -0.059 | [10] -0.077

RPS14 (UniProt P62263)
inactive: [1] 0.043 | [2] 0.362 | [3] 0.023 | [4] -0.031 | [5] 0.015 | [6] 0.122 | [7] -0.066 | [8] -0.056 | [9] 0.095 | [10] 0.158

RICTOR isoform 3 (UniProt Q6R327)
active: [2] -0.758
inactive: [1] -0.271 | [3] -0.033 | [4] 0.064 | [5] -0.585 | [6] -0.083 | [9] 0.265 | [10] -0.169

SACM1L (UniProt Q9NTJ5)
inactive: [1] -0.193 | [3] -0.001 | [4] 0.019 | [5] 0.029 | [6] -0.019 | [7] 0.033 | [8] 0.021 | [9] -0.076 | [10] 0.031
active: [2] -0.534

RDH13 (UniProt Q8NBN7)
Sequence of UniProt Q8NBN7 (Q8NBN7 whole entry, looked up): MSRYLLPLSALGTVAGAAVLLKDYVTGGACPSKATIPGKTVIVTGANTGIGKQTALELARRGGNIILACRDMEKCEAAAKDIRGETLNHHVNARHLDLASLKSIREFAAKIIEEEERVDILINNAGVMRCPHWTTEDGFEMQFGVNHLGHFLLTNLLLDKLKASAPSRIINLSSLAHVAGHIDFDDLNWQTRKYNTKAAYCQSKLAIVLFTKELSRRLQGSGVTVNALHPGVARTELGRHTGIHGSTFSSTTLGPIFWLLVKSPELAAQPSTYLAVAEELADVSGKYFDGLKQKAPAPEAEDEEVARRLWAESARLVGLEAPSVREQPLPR
active: [10] -0.318
inactive: [1] -0.154 | [2] -0.06 | [3] 0.06 | [4] 0.022 | [5] 0.009 | [6] -0.058 | [7] 0.051 | [8] 0.013 | [9] -0.059

SDHAF4 (UniProt Q5VUM1)
Sequence of UniProt Q5VUM1 (Q5VUM1 whole entry, looked up): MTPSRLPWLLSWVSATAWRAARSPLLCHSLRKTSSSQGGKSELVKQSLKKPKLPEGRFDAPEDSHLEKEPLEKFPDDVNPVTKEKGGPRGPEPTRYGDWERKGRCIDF
inactive: [1] 0.013 | [2] 0.075 | [3] -0.045 | [4] -0.066 | [5] 0.162 | [8] 0.048 | [9] -0.014

RALY (UniProt Q9UKM9)
inactive: [1] 0.113 | [2] -0.05 | [3] 0.136 | [4] -0.277 | [5] 0.012 | [6] 0.173 | [7] 0.001 | [8] -0.134 | [9] 0.358 | [10] 0.092

RBBP6 (UniProt Q7Z6E9)
Sequence of UniProt Q7Z6E9 (Q7Z6E9 whole entry, looked up): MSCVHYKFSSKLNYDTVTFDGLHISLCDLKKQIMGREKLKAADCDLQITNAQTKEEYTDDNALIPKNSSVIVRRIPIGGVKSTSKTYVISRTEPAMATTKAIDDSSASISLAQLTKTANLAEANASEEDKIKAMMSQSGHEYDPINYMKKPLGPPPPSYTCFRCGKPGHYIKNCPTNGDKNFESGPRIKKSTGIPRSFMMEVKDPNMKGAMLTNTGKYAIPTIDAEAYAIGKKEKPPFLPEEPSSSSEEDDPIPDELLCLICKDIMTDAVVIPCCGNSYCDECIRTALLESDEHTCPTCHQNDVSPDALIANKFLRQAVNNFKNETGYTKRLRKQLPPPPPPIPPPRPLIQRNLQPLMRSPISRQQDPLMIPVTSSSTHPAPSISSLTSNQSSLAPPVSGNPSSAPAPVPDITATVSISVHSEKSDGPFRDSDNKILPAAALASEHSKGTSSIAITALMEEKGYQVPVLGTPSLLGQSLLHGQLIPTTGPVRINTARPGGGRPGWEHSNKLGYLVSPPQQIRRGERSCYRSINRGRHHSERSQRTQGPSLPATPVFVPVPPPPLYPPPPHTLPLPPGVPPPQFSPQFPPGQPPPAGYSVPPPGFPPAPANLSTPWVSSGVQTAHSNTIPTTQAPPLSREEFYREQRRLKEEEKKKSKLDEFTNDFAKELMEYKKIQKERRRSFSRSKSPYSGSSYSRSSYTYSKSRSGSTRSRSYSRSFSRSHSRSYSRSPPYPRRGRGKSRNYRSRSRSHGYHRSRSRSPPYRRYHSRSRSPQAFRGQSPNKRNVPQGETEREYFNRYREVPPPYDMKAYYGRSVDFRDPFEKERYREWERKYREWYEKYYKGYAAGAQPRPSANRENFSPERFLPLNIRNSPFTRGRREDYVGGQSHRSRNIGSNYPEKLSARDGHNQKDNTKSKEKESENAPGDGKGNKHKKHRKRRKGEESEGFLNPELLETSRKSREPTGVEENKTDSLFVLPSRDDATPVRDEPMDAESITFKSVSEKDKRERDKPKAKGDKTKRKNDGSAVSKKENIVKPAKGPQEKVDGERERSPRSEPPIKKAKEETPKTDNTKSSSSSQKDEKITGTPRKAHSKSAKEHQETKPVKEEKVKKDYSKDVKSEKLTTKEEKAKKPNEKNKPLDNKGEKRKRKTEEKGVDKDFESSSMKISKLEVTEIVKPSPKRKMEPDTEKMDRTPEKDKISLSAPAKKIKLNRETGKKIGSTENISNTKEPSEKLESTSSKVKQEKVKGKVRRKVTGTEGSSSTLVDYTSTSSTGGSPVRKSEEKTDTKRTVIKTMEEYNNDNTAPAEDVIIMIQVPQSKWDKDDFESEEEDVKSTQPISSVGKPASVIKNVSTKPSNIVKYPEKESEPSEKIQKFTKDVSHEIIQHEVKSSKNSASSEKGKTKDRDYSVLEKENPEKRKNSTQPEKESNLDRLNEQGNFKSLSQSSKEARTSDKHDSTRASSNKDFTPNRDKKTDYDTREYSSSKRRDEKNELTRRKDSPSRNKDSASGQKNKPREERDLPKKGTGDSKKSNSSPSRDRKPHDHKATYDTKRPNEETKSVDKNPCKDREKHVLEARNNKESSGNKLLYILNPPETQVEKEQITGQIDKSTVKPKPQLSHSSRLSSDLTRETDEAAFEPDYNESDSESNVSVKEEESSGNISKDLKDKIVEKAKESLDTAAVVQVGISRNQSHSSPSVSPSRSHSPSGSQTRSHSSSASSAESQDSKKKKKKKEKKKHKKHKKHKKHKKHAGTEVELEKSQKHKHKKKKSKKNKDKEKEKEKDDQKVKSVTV
inactive: [1] -0.061 | [2] -0.068 | [3] 0.013 | [4] -0.001 | [5] -0.023 | [6] -0.003 | [7] 0.024 | [8] 0.014 | [10] -0.014

SLC1A5 (UniProt Q15758)
inactive: [1] 0.095 | [2] 0.027 | [3] -0.043 | [4] -0.001 | [5] 0.042 | [6] -0.014 | [7] -0.02 | [8] -0.009 | [9] -0.114
active: [10] 0.226

SF3B5 (UniProt Q9BWJ5)
inactive: [1] 0.089 | [2] -0.14 | [3] -0.057 | [5] 0.042 | [6] 0.035 | [7] 0.006 | [8] -0.044 | [9] 0.082 | [10] 0.035
active: [4] 0.426

RPS12 (UniProt P25398)
inactive: [1] 0.108 | [2] 0.219 | [3] 0.038 | [4] -0.021 | [5] -0.002 | [6] 0.063 | [7] -0.028 | [8] -0.037 | [9] 0.064 | [10] 0.079

SELENOH (UniProt Q8IZQ5)
inactive: [1] 0.001 | [2] 0.01 | [3] -0.05 | [4] 0.058 | [5] 0.024 | [6] -0.051 | [7] 0.041 | [8] -0.002 | [9] 0.084 | [10] 0.065

RAVER1 (UniProt E9PAU2)
active: [2] -1.93
inactive: [1] -0.222 | [3] 0.13 | [4] 0.147 | [5] -0.058 | [6] -0.006 | [7] 0.174 | [8] 0.056 | [9] -0.007 | [10] -0.375

RNF26 (UniProt Q9BY78)
Sequence of UniProt Q9BY78 (Q9BY78 whole entry, looked up): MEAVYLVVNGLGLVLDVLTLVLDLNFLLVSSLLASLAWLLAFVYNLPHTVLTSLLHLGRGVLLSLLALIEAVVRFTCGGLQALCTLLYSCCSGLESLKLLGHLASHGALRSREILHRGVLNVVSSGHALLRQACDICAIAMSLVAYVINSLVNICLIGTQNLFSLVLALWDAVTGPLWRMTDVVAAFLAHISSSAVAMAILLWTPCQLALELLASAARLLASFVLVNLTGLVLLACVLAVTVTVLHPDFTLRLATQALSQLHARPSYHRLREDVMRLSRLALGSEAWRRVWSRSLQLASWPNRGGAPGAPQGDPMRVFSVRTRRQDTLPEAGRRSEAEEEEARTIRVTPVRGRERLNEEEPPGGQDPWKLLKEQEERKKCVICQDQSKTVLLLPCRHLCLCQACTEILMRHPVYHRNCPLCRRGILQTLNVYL
active: [10] -1.04
inactive: [6] 0.077 | [7] 0.017 | [8] -0.131

RBM6 (UniProt P78332)
inactive: [2] -0.148 | [3] 0.094 | [6] 0.148 | [9] 0.109 | [10] 0.175

RAD50, A0A494C0Y7
inactive: [1] 0.077 | [2] -0.109 | [6] 0.033 | [7] 0.055 | [8] -0.001 | [9] 0.097 | [10] 0.04

RNF185 (UniProt Q96GF1)
inactive: [1] -0.041 | [2] -0.101 | [3] -0.06 | [5] 0.02 | [6] -0.003 | [7] 0.028 | [8] -0.075 | [10] 0.09

RPS6KA3 (UniProt P51812)
Sequence of UniProt P51812 (P51812 whole entry, looked up): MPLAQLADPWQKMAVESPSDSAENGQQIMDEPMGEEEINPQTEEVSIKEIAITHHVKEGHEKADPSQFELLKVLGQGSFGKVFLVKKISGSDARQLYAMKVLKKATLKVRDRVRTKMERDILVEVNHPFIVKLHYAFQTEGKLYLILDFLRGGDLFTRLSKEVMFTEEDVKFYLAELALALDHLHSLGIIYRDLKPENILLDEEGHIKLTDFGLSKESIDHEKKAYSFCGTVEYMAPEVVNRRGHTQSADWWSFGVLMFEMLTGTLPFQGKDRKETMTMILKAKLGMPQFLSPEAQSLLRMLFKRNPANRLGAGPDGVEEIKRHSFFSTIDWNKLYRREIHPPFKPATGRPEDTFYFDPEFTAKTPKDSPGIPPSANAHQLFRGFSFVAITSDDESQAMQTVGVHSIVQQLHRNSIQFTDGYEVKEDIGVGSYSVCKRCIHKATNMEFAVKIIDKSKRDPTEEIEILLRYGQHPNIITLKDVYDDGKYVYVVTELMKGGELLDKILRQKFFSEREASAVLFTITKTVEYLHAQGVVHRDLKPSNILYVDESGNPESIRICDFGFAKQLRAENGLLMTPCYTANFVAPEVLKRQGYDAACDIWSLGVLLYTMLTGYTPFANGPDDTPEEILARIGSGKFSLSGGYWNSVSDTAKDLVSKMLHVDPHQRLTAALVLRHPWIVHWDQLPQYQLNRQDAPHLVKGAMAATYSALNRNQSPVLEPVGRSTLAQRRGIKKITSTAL
inactive: [2] -0.174 | [3] 0.065 | [4] 0.027 | [5] 0.066 | [6] -0.049 | [7] 0.016 | [8] 0.052 | [9] -0.043 | [10] -0.192

RAPGEF4 (UniProt Q8WZA2)
inactive: [1] -0.13 | [4] -0.038 | [5] -0.136 | [7] -0.011 | [8] 0.065 | [9] -0.036

RPS19 (UniProt M0R2L9)
inactive: [2] 0.492 | [3] -0.256

SEMG2 (UniProt Q02383)
inactive: [1] 0.043 | [3] 0.15 | [4] 0.06 | [6] 0.035 | [8] 0.049 | [10] 0.058

SH3PXD2B (UniProt A1X283)
active: [1] -2.01 | [10] -1.2
inactive: [3] -0.068 | [4] 0.048 | [5] 0.014 | [6] 0.097 | [7] -0.019 | [8] -0.008

RABGAP1L isoform 5 (UniProt Q5R372)
inactive: [2] 0.01 | [3] 0.074 | [4] -0.085 | [5] 0.017 | [8] 0.046 | [9] 0.059

RNF41 (UniProt Q9H4P4)
inactive: [1] 0.044 | [8] -0.073

RCOR3 isoform 3 (UniProt Q9P2K3)
inactive: [1] 0.005 | [2] -0.068 | [3] -0.078 | [5] -0.074 | [6] -0.294 | [7] 0.038 | [8] 0.037 | [9] 0.02 | [10] -0.011

SEPTIN5 (UniProt G3XAH0)
inactive: [2] 0.097 | [3] 0.074 | [4] 0.049 | [5] -0.021 | [6] 0.211 | [7] 0.011 | [8] 0.056 | [9] -0.079 | [10] 0.075

RMDN2 isoform 2 (UniProt Q96LZ7)
inactive: [3] 0.068 | [7] -0.167

RPS3A (UniProt D6R9B6)
inactive: [9] 0.247

RPAIN isoform 8 (UniProt Q86UA6)
inactive: [4] -0.118 | [7] -0.076 | [8] -0.021 | [9] -0.044
active: [2] -0.718

RALGPS2 (UniProt Q86X27)
inactive: [1] 0.139 | [4] -0.247 | [5] 0.145 | [6] -0.203 | [7] -0.059 | [8] -0.082 | [9] 0.137 | [10] 0.082

SCLT1 (UniProt Q96NL6)
inactive: [3] -0.066 | [6] -0.116 | [7] -0.013 | [8] 0.01 | [9] -0.089 | [10] -0.029

SAMD4B (UniProt Q5PRF9)
inactive: [2] 0.078 | [3] -0.047 | [4] 0.02 | [5] -0.124 | [6] 0.023 | [8] -0.008 | [9] 0.089 | [10] -0.308

SIK3 (UniProt H0Y4E8)
inactive: [1] 0.032 | [2] -0.109 | [3] -0.02 | [5] -0.058 | [6] -0.065 | [7] -0.111 | [9] -0.019 | [10] -0.071

RAF1 isoform 2 (UniProt P04049)
inactive: [1] 0.135 | [2] -0.361 | [4] -0.003 | [5] 0.034 | [6] -0.241 | [7] 0.028 | [8] 0.042 | [9] -0.129 | [10] -0.222

S100A10 (UniProt P60903)
Sequence of UniProt P60903 (P60903 whole entry, looked up): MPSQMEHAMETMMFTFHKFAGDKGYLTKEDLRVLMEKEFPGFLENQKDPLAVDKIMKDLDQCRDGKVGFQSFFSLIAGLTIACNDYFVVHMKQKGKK
inactive: [1] 0.284 | [2] -0.048 | [3] 0.145 | [6] -0.056 | [8] -0.094 | [10] -0.026

RNF220 isoform 3 (UniProt Q5VTB9)
inactive: [2] -0.31 | [5] -0.001

SLC12A5 (UniProt Q9H2X9)
Sequence of UniProt Q9H2X9 (Q9H2X9 whole entry, looked up): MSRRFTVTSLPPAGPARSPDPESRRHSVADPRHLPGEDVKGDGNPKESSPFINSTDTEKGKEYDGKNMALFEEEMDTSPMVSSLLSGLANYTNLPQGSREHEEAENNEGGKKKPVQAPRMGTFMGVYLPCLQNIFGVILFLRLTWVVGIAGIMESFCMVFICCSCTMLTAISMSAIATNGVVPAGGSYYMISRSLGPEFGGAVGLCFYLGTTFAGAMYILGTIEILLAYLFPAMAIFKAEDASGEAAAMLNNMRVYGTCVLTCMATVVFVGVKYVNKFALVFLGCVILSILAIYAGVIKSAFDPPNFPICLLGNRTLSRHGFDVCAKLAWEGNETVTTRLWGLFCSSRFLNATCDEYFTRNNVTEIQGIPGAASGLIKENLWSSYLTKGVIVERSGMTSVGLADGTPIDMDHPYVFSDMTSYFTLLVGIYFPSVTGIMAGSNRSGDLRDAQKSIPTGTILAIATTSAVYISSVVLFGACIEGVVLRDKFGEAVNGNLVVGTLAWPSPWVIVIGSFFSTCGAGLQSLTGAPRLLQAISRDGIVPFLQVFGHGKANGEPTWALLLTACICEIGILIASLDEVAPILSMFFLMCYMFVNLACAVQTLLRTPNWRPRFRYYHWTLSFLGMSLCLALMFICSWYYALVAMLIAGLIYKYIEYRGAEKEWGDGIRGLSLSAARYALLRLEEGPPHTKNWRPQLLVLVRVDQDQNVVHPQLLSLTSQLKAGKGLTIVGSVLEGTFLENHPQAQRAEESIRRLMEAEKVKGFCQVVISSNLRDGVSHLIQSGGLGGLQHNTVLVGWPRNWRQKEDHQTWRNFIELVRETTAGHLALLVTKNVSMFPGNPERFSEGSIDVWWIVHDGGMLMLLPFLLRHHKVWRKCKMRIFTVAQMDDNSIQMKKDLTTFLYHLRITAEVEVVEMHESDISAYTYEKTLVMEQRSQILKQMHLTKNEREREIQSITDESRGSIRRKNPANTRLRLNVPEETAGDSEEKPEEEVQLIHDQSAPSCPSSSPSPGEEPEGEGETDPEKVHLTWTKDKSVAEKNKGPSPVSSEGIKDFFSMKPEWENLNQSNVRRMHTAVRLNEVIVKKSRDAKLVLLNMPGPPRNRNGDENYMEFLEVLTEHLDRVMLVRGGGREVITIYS
inactive: [1] -0.007 | [2] -0.033 | [4] -0.162 | [5] 0.002 | [7] -0.013 | [8] -0.022 | [9] 0.316

SCO2 (UniProt O43819)
inactive: [1] -0.109 | [2] -0.346 | [4] -0.055 | [5] 0.042 | [6] -0.051 | [7] 0.039 | [8] 0.034 | [9] -0.014 | [10] -0.187

RUFY3 isoform 3 (UniProt Q7L099)
inactive: [1] -0.135 | [2] -0.149 | [3] -0.071 | [5] -0.046 | [6] 0.079 | [7] 0.011 | [9] -0.015 | [10] -0.048

SAFB2 (UniProt K7EQU4)
inactive: [3] -0.095 | [4] -0.11 | [8] -0.269

RBM48 isoform 2 (UniProt Q5RL73)
Sequence of UniProt Q5RL73 (Q5RL73 whole entry, looked up): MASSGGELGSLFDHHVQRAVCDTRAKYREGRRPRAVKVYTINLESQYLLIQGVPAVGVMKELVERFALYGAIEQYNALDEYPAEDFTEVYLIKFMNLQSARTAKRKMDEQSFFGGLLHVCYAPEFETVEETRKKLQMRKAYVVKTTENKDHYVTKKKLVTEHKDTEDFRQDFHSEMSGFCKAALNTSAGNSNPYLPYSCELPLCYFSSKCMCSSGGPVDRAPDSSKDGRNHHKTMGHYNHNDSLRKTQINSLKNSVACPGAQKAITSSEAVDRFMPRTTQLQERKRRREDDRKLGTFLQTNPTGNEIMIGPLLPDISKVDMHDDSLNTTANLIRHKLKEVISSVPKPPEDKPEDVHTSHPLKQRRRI
inactive: [2] -0.003 | [3] 0.002 | [4] 0.003 | [5] 0.13 | [6] 0.078 | [8] 0.006 | [10] 0.114

SDC3 (UniProt O75056)
inactive: [1] 0.223 | [3] 0.067 | [4] 0.005 | [6] -0.401 | [7] 0.006 | [9] -0.017 | [10] 0.632

SAP30 (UniProt O75446)
inactive: [2] 0.042 | [3] -0.039 | [4] -0.109 | [5] 0.115 | [6] -0.051 | [7] 0.013 | [9] 0.175 | [10] 0.064

RPS3 (UniProt E9PJN9)
inactive: [1] 0.098 | [6] -0.125 | [9] 0.088 | [10] 0.089

RBMY1E (UniProt A6NEQ0)
inactive: [1] -0.068 | [2] -0.236 | [3] -0.034 | [5] -0.134 | [6] 0.084 | [8] -0.058 | [10] -0.199

RNF167 (UniProt Q9H6Y7)
inactive: [2] 0.003 | [3] -0.043 | [4] 0.039 | [5] 0.103 | [6] 0.057 | [7] -0.008 | [8] -0.019 | [9] 0.05 | [10] -0.097

RPS6KA5 (UniProt O75582)
inactive: [1] 0.024 | [2] -0.529 | [4] 0.048 | [5] -0.127

Reference: the supplement of paper PMC10849652
